Laboratory results from PubChem BioAssay AID1572 (National Center for Advancing Translational Sciences (NCATS), 2009).
Records with an inconclusive call do not appear. Where a call stands in place of a potency, no number is given. Active and inactive are the calls of the source. Calls follow the shape of the dose curve; as a rule, active = well fitted curve in either direction with a large enough effect; inconclusive = small, poorly fitted or top-dose-only effect; inactive = flat fitted curve, though single readings scatter.

Assay: Total Fluorescence Confirmation Counterscreen for Inhibitors of the Interaction of Thyroid Hormone Receptor and Steroid Receptor Coregulator 2
Conditions: Texas Red total fluorescence, TRbeta/SRC2 FP artifact counterscreen; series mostly up to 92.2 µM
Source text: NIH Molecular Libraries Probe Production Network [MLPCN] NIH Chemical Genomics Center [NCGC] MLPCN Grant: DK058080 Assay Provider: R. Kip Guy, St. Jude Children's Research Hospital NCGC Assay Overview: Thyroid receptor (TR) regulates many homeostatic processes including basal metabolism, cardiovascular function, body weight, and lipid trafficking. TR modulators are potential therapeutics for obesity and hyperlipidemias but current thyroid analogs have undesirable side effects, particularly cardiac stimulation. To identify inhibitors that specifically prevent the interaction of TR with the steroid receptor coregulator 2 (SRC2), a fluorescence polarization assay was screened. This assay detects interaction of the ligand-binding domain of human TRbeta with a Texas Red labeled SRC2 peptide, corresponding to a 20 amino acid region of the nuclear receptor interaction domain (Arnold et al., 2006). Total fluorescence (555 nm excitation and 632 nm emission) was measured to identify potential fluorescent and light absorbing compounds. Such compounds may be artifacts that interfere with the fluorescence polarization assay. This assay is a confirmation assay for AID 1479. Arnold, L. A.; Estebanez-Perpina, E.; Togashi, M.; Shelat, A.; Ocasio, C. A.; McReynolds, A. C.; Nguyen, P.; Baxter, J. D.; Fletterick, R. J.; Webb, P.; Guy, R. K. A high-throughput screening method to identify small molecule inhibitors of thyroid hormone receptor coactivator binding. Sci STKE 2006, p 13.
NCGC Assay Protocol Summary: For screening, 5 uL/well 0.6 uM TRbeta and 20 nM SRC2 Texas Red in protein buffer (20mM Tris hydrochloride, 100mM NaCl, 10% glycerol, 1mM EDTA, 0.01% NP-40, 1mM DTT, 1uM T3 and 5% DMSO) was dispensed into black solid 1536-well plates (Grenier) using a solenoid-based dispenser. Following transfer of 23 nL compound or DMSO vehicle by a pin tool, the plates were centrifuged 15 s at 1000 RPM and incubated 5 hr at ambient temperature. The plates were read by an Envision (Perkin Elmer) to detect fluorescence polarization of SRC2 Texas Red (555 nm excitation and 632 nm emission). Data were normalized to unbound (all components except TRbeta) and bound SRC2 Texas Red controls. Total fluorescence (TF) was calculated as follows: TF = S + 2P where S and P are fluorescence readings in the parallel and perpendicular channels, respectively. In this assay, we provide % activity data for each concentration as well as potencies for the active compounds.

Structure (SMILES) | Potency
Cc1ccccc1Nc1cc2ccccc2c(=O)[nH]1 | inactive
CC1=NN(Cc2ccccc2)C(=O)C1 | inactive
Nc1cc(-c2ccccc2)c[nH]c1=O | inactive
CC1(C)CC(=O)C(N=Nc2cccc(S(=O)(=O)N3CCOCC3)c2)=C(O)C1 | inactive
C=CCNC(=O)/C(C#N)=C\c1cc(Cl)c(OCC)c(OC)c1 | inactive
Nc1c(C(=O)NCc2ccco2)c2nc3ccccc3nc2n1CCc1ccccc1 | inactive
O=C(O)/C=C/C(=O)Nc1ccc(OC(F)(F)F)cc1Br | inactive
CN(C(=S)Nc1cccnc1)c1ccc(O)cc1 | inactive
COC(=O)c1ccccc1-c1ccc(C(c2c(C)[nH][nH]c2=O)c2c(C)[nH][nH]c2=O)o1 | inactive
COc1ccc(C(=O)Oc2ccc(C(c3c(C)[nH][nH]c3=O)c3c(C)[nH][nH]c3=O)cc2OC)cc1 | inactive
CCOc1ccc(NC(=O)C(c2ccccn2)N(C(=O)CCl)c2ccc(F)cc2)cc1 (stereo not given) | inactive
Nc1cnccc1C(=O)O | inactive
C=CCSc1nnc2n(-c3ccccc3OC)c(=O)c3c4c(sc3n12)CCC4 | inactive
Nc1cccnc1Sc1cc(Cl)c(Cl)cc1Cl | inactive
CCOC(=O)c1cnc2nc(NCc3ccc(OC)c(OC)c3)[nH]n2c1=O | inactive
COc1ccc(-c2nc(CS(=O)CC(=O)NCc3ccccn3)c(C)o2)cc1 (stereo not given) | 35.5 µM [fluorescent] (active)
O=C1CCCC(O)=C1N=Nc1cccc(S(=O)(=O)N2CCOCC2)c1 | inactive
C=CCNC(=O)/C(C#N)=C/c1c(C)nn(-c2ccc(Cl)cc2)c1Cl | inactive
CN1CCc2ccc3c4c2[C@]1(C)Cc1cccc(c1-4)OCO3 | 100 µM [fluorescent] (active)
COc1cc(NCCCC(C)N)c2ncccc2c1 (stereo not given) | inactive

Structure (SMILES) | Potency
CCOc1cc(C(c2c(C)[nH][nH]c2=O)c2c(C)[nH][nH]c2=O)ccc1OC(=O)c1cccc([N+](=O)[O-])c1 | inactive
Cc1cc2ccccc2n1CCNC(=O)C(C)Oc1ccccc1 (stereo not given) | inactive
CN(CCO)c1nc(N)c2c(N)nc3c(c2c1C#N)CC(=O)N3C1CCCC1 | inactive
CCN(CC)S(=O)(=O)c1cccc(N=NC2=C(O)CCCC2=O)c1 | inactive
Cc1nnc(SCC(=O)Nc2ccc(N(C)C)cc2)[nH]c1=O | inactive
CCOC(=O)C(NC(=O)Nc1ccc(O)cc1)(c1ccccc1)C(F)(F)F (stereo not given) | inactive
CCC(NC(=O)Nc1ccc(O)cc1)(C(F)(F)F)C(F)(F)F | inactive
Cn1c(CCN2CCCCC2)nc2cc(NS(=O)(=O)c3ccc(Cl)cc3)ccc21 | inactive
CN1c2ccccc2C(C)(C)C12C=Nc1c(cc(N3CCOCC3)c3ccccc13)O2 (stereo not given) | inactive
Cc1cc2c(NC(=O)Nc3ccccc3)cccc2nn1 | inactive
COC(=O)/C(=C/Nc1ccc(O)cc1)[N+](=O)[O-] | inactive
CCC(C)NC(=O)COC(=O)c1csc2c1CCCC2 (stereo not given) | inactive
O=C(/C=C/c1ccco1)NC(=S)Nc1cc(C(F)(F)F)ccc1N1CCOCC1 | inactive
CCSc1ncc(Cl)c(C(=O)Nc2nc3ccc(OC)cc3s2)n1 | inactive
Cc1ccc2c(CC(=O)Nc3c(C(=O)c4ccc(F)cc4)oc4ccccc34)coc2c1C | inactive
Cc1c(C#N)c(O)n(CCO)c(=O)c1N=Nc1ccc2c(c1)COC2=O | inactive
Cn1cc(/C=C2\SC(=S)N(NC(=O)c3ccccc3)C2=O)c2ccccc21 | 70.8 µM [fluorescent] (active)
Cc1nc2ccccc2n2c(O)c(CC(=O)O)cc12 | 31.6 µM [fluorescent] (active)
Cc1cccc(Cn2c(C(=O)OC(C)C)cc3c2ccn3C)c1 | inactive
CCCc1nc2c(=O)n(C)c(=O)nc-2n(C)n1 | inactive
